Screening data deposited in PubChem BioAssay by Broad Institute.
p53 mut binder – binders of human mutant p53; calls only; small molecule microarray binding, anti-GST fluorescence; AID 624136; 17,000 tested, 0.4% active;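 active = compounds whose four printed spots each glow above background more than chance allows, each with a p-value under 7%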
NFkB SMM – binds human NF-kappa-B p105 on microarray | Small molecule microarray, anti-His fluorescence binding | calls only | P19838 | 17,000 tested, 1.3% active;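 active = spot fluorescence over background significantly raised, with a chance value under 7% in all four replicate spots of the compound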;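 also: probe protein is his-tagged human p50 processed subunit at 1 µg/ml; raw spot fluorescence signals with no normalization applied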
c-Myc SMM – binders of human c-Myc; small molecule microarray, His-c-Myc binding, anti-His fluorescence; P01106; calls only; 17,000 tested, 1.5% active; AID 624141;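 active = spot fluorescence over background with P-value below 7% in all four replicate spots, showing protein binding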;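 also: score is binary with 100 for all four spots passing and 0 otherwise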
Target sequence (P01106 whole entry, looked up): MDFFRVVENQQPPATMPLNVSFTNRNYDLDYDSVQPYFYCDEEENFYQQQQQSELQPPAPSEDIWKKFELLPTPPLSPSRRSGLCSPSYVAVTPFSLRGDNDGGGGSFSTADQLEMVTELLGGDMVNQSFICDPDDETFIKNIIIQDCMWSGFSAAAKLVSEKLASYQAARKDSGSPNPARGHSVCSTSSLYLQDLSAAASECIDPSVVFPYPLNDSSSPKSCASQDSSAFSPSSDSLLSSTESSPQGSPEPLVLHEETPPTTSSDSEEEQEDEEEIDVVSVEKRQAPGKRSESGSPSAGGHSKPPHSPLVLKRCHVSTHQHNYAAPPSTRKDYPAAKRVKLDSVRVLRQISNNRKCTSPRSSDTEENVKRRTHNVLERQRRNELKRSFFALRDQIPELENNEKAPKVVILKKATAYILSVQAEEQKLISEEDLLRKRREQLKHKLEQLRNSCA
p53 PUMA act – mutant p53 pathway reactivation | activation, % at 9.98 µM | 28,000 tested, 1.5% active | SW480 PUMA-promoter luciferase | AID 624151; in the data active = activation above about 52%
STAT3 SMM – binds human STAT3 on microarray. Small molecule microarray, His-STAT3 binding, anti-His fluorescence. calls only. 17,000 tested, 0.2% active. AID 624138;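 active = compounds whose four printed spots each show fluorescence over background unusually high for their array block, chance value under 7%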
* hit, by the source's call. In the library only some 2.6% were active in any assay of this set; here they are far more common.

What do the screens show for `NCCCN(Cc1ccco1)C1CCCC1`?
p53 mut binder: inactive; NFkB SMM: inactive; c-Myc SMM: active; p53 PUMA act: 2.2; STAT3 SMM: inactive

How did Cc1cc(=O)oc2cc(NC(=S)NCc3ccccn3)ccc12 do in these assays?
p53 mut binder: inactive; NFkB SMM: inactive; c-Myc SMM: inactive; p53 PUMA act: 81.2*; STAT3 SMM: inactive

What do the screens show for `COc1ccc(NC(=O)c2ccco2)cc1NC(=O)C(C)Oc1ccc(Cl)cc1Cl` (stereo not drawn)?
p53 PUMA act: -9.5

Results for O=C(CCCOc1ccc(Cl)cc1Cl)Nc1ccccc1[N+](=O)[O-] ?
p53 PUMA act: 2.2

How did COc1cc2c(cc1C(F)(F)F)N(C(=O)Nc1cc(F)cc(-c3cccnc3)c1)CC2 do in these assays?
p53 mut binder: inactive; NFkB SMM: inactive; c-Myc SMM: inactive; p53 PUMA act: -69.6; STAT3 SMM: inactive

How did CCc1ccc(-n2nc3ccc(NC(=O)COc4ccccc4[N+](=O)[O-])cc3n2)cc1 do in these assays?
p53 PUMA act: -7.2

Results for CC(Oc1ccc(Cl)cc1Cl)C(=O)Nc1cccc(-c2nnc(-c3ccccc3)o2)c1 (stereo not drawn) ?
p53 PUMA act: 80.7*

How did C[C@H](CO)N1C[C@H](C)[C@H](CN(C)C(=O)Nc2ccccc2)OCCCC[C@H](C)Oc2ccc(NC(=O)CCC(F)(F)F)cc2C1=O do in these assays?
p53 mut binder: inactive; NFkB SMM: active; c-Myc SMM: inactive; p53 PUMA act: 5.7; STAT3 SMM: inactive

What do the screens show for `O=C(COc1ccc([N+](=O)[O-])cc1)Nc1cccc2cccnc12`?
p53 mut binder: inactive; NFkB SMM: inactive; c-Myc SMM: inactive; p53 PUMA act: 64.1*; STAT3 SMM: inactive

What do the screens show for `N#CCCn1c(CC(N)=O)nc2ccccc21`?
p53 mut binder: inactive; NFkB SMM: inactive; c-Myc SMM: inactive; p53 PUMA act: -8.3; STAT3 SMM: inactive

Results for CC(=O)N1CCN(C(=S)c2ccc(-c3ccc(C)cc3)o2)CC1 ?
p53 PUMA act: 54.9*

What do the screens show for `CC(Sc1ncnc2sc(-c3ccccc3)cc12)C(=O)Nc1ccccc1C(F)(F)F` (stereo not drawn)?
p53 PUMA act: 43.2

What do the screens show for `C[C@@H]1CN([C@@H](C)CO)C(=O)c2cccc(NC(=O)Nc3cccc4ccccc34)c2O[C@H]1CN(C)C(=O)Nc1ccc(C(F)(F)F)cc1`?
p53 mut binder: inactive; NFkB SMM: active; c-Myc SMM: inactive; p53 PUMA act: -5.8; STAT3 SMM: inactive

Results for Cc1ccc(Nc2nc(Nc3ccc(C)cc3)nc(Sc3nnc(C)s3)n2)cc1 ?
p53 PUMA act: 19.2

Results for C[C@@H]1CN([C@@H](C)CO)C(=O)c2cc(NC(=O)c3ccncc3)ccc2O[C@@H](C)CCCCO[C@H]1CN(C)C(=O)Nc1cccc2ccccc12 ?
p53 mut binder: inactive; NFkB SMM: active; c-Myc SMM: active; p53 PUMA act: -78.6; STAT3 SMM: inactive

Results for Cc1noc(C)c1S(=O)(=O)Nc1ccc2c(c1)C(=O)N([C@@H](C)CO)C[C@@H](C)[C@@H](CN(C)C(=O)Nc1ccccc1)OCCCC[C@H](C)O2 ?
p53 mut binder: inactive; NFkB SMM: inactive; c-Myc SMM: inactive; p53 PUMA act: -9.0; STAT3 SMM: inactive

What do the screens show for `COCCNC(=O)c1ccccc1-c1nc(-c2ccc(Cl)cc2)no1`?
p53 PUMA act: 59.2*

What do the screens show for `Cc1cc(C)cc(NC(=O)CSc2nnc(-c3ccncc3)n2C)c1`?
p53 PUMA act: -9.7

Results for C[C@@H]1CN([C@H](C)CO)C(=O)c2cc(NC(=O)c3ccncc3)ccc2O[C@@H](C)CCCCO[C@H]1CN(C)C(=O)Nc1cccc2ccccc12 ?
p53 mut binder: inactive; NFkB SMM: active; c-Myc SMM: active; p53 PUMA act: -51.8; STAT3 SMM: inactive

Results for O=C(CCS(=O)(=O)c1nc(-c2ccccc2)cc(C(F)(F)F)n1)Nc1ccc(Cl)cc1Cl ?
p53 PUMA act: -27.0

Results for CC(NS(=O)(=O)c1ccc(Cl)cc1)C(=O)Nc1ccc(Oc2ccccc2)cc1 (stereo not drawn) ?
p53 PUMA act: -10.5

Results for Cc1ccc(-c2nnc3c4ccccc4c(C)nn23)cc1S(=O)(=O)NCC1CCCO1 (stereo not drawn) ?
p53 PUMA act: -10.6

What do the screens show for `O=C(O)CSc1c[nH]c2ccccc12`?
p53 mut binder: inactive; NFkB SMM: inactive; c-Myc SMM: active; p53 PUMA act: -5.6; STAT3 SMM: inactive

How did C[C@@H]1CN([C@H](C)CO)C(=O)c2cccc(NC(=O)Nc3ccc(C(F)(F)F)cc3)c2O[C@@H]1CN(C)C(=O)NC1CCCCC1 do in these assays?
p53 mut binder: inactive; NFkB SMM: active; c-Myc SMM: active; p53 PUMA act: -21.5; STAT3 SMM: inactive

Results for CO[C@@H]1CC(OC2CCC3(C)C(CCC45CCC(C6=CC(=O)OC6)C(C)(CCC43)C5=O)C2)O[C@H](C)[C@@H]1O[C@@H]1O[C@H](CO[C@@H]2O[C@H](CO)[C@@H](O)[C@H](O)[C@H]2O)[C@@H](O)[C@H](O)[C@H]1O (stereo partly drawn) ?
p53 mut binder: inactive; NFkB SMM: inactive; c-Myc SMM: inactive; p53 PUMA act: -85.1; STAT3 SMM: inactive

How did CCOc1ccc(NC(=O)C(C)Sc2ncnc3sc(-c4ccccc4)cc23)cc1 (stereo not drawn) do in these assays?
p53 mut binder: inactive; NFkB SMM: inactive; c-Myc SMM: active; p53 PUMA act: 7.1; STAT3 SMM: inactive

How did COc1cc(NC(=O)C(C)Oc2ccc(Cl)cc2Cl)ccc1NC(=O)c1ccco1 (stereo not drawn) do in these assays?
p53 PUMA act: 67.1*

How did Cc1nnc(SCC(=O)Nc2ccc(F)c(F)c2F)s1 do in these assays?
p53 mut binder: inactive; NFkB SMM: inactive; c-Myc SMM: inactive; p53 PUMA act: 10.2; STAT3 SMM: inactive

How did CC(=O)OC1C(C)OC(OC2C(CO)OC(OC(=O)[C@]34CCC(C)(C)CC3C3=CCC5[C@@]6(C)CC[C@H](OC7OC(CO)C(OC8OC(CO)C(OC9OCC(O)C(O)C9O)C(O)C8O)C(O)C7O)[C@@](C)(CO)C6CC[C@@]5(C)[C@]3(C)CC4)C(OC3OC(C)C(O)C(O)C3O)C2O)C(O)C1O (stereo partly drawn) do in these assays?
p53 mut binder: inactive; NFkB SMM: active; c-Myc SMM: active; p53 PUMA act: -4.4; STAT3 SMM: inactive

What do the screens show for `O=C(Cn1cc(CN2C(=O)COC[C@H]2c2ccccc2)nn1)Nc1nccs1`?
p53 mut binder: active; NFkB SMM: inactive; c-Myc SMM: inactive; STAT3 SMM: inactive

Results for Cc1ccc2nc(-c3ccccn3)cc(C(=O)NCc3cnn(C)c3)c2c1 ?
p53 PUMA act: -5.3

What do the screens show for `Cc1ccccc1-c1nc2cc(NC(=O)COc3ccc(Br)cc3)ccc2o1`?
p53 PUMA act: 74.4*

Results for COc1ccc2c(=O)c(-c3ccc(OC)c(OC)c3)coc2c1 ?
p53 mut binder: inactive; NFkB SMM: inactive; c-Myc SMM: inactive; p53 PUMA act: 123.5*; STAT3 SMM: inactive

How did Cc1ccccc1NC(=O)C(=O)NCc1ccccn1 do in these assays?
p53 PUMA act: 35.7

Results for Cc1noc(C)c1NC(=O)Nc1ccc2c(c1)C(=O)N([C@@H](C)CO)C[C@@H](C)[C@H](CN(C)C(=O)C1CCCCC1)OCCCC[C@H](C)O2 ?
p53 mut binder: inactive; NFkB SMM: active; c-Myc SMM: active; p53 PUMA act: 14.6; STAT3 SMM: inactive

What do the screens show for `Cc1ccccc1OCC(=O)Nc1cc2nn(-c3ccccc3)nc2cc1Cl`?
p53 mut binder: inactive; NFkB SMM: inactive; c-Myc SMM: inactive; p53 PUMA act: 9.3; STAT3 SMM: inactive

How did C[C@@H]1CN([C@@H](C)CO)C(=O)c2cc(NC(=O)NC3CCCCC3)ccc2O[C@H]1CN(C)C(=O)Nc1ccc(C(F)(F)F)cc1 do in these assays?
p53 mut binder: inactive; NFkB SMM: active; c-Myc SMM: inactive; p53 PUMA act: -12.8; STAT3 SMM: inactive

How did CC(C)CNC(=O)C(=O)NCc1ccccn1 do in these assays?
p53 mut binder: inactive; NFkB SMM: inactive; c-Myc SMM: inactive; p53 PUMA act: 1.8; STAT3 SMM: inactive
